Consider 8 molecules from PubChem BioAssay (Tox21).

Assay [1] is described as follows: qHTS assay to test for compound auto fluorescence at 535 nm (green) in HEK293 cells (AID 720680). On the technique in general: Quantitative high-throughput screening tests each substance at several concentrations.
Assay [2] in a line: qHTS assay to test for compound auto fluorescence at 460 nm (blue) in HEK293 cell free culture (AID 720681). An outline of the steps: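 Compounds were added to cell-free DMEM with 10% FBS and fluorescence read directly. The blue channel used 405 nm excitation and 460 nm emission, with triamterene as the reference fluorophore.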
Assay [3] is described as follows: qHTS assay to test for compound auto fluorescence at 535 nm (green) in HEK293 cell free culture (AID 720682). The procedure, abridged: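 Read-out: 485/535 nm fluorescence intensity, calibrated against fluorescein. Medium only (DMEM + 10% FBS, no cells); test compound or DMSO vehicle added by pintool before plate reading.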
Assay [4] in a line: qHTS assay to test for compound auto fluorescence at 590 nm (red) in HEK293 cell free culture (AID 720683). Also: potency is read from the fitted curve at half-maximal effect. The procedure, abridged:
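Cell-free wells of DMEM with 10% FBS received compound, and intrinsic fluorescence was read at excitation/emission 540/590 nm. Values expressed as equivalence to Rose Bengal sodium.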

Assay [5] can be described thus: qHTS assay to test for compound auto fluorescence at 590 nm (red) in HepG2 cell free culture (AID 720684). Also: potency is read from the fitted curve at half-maximal effect. An outline of the steps: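 Compounds are added to culture medium (MEM, 10% FBS) lacking cells, then fluorescence is read at excitation 540 nm, emission 590 nm, with Rose Bengal sodium as the equivalency standard.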
A short description of assay [6]: qHTS assay to test for compound auto fluorescence at 460 nm (blue) in HepG2 cell free culture (AID 720685). An outline of the steps:
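Compound (23 nL) or DMSO pinned into cell-free MEM with 10% FBS; blue fluorescence read at 405/460 nm excitation/emission, expressed as auto-fluorescence equivalency to triamterene.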

Assay [7] can be described thus: qHTS assay to test for compound auto fluorescence at 535 nm (green) in HepG2 cell free culture (AID 720686).
A short description of assay [8]: qHTS assay to test for compound auto fluorescence at 460 nm (blue) in HepG2 cells (AID 720687). The procedure, abridged: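 HepG2 cells in MEM with 10% FBS, attached overnight at 37 C, were exposed to compound or DMSO for 1 hr at 37 C, 5% CO2. Blue fluorescence was read at 405/460 nm, with triamterene as reference fluorophore.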
Assay [9] is described as follows: qHTS assay to identify small molecule antagonists of the glucocorticoid receptor (GR) signaling pathway - cell viability counter screen (AID 720693). Also: nearly all actives have a fitted effect of over 55% in size. Also: potency is read from the fitted curve at half-maximal effect.
A short description of assay [10]: qHTS assay for identifying genotoxic compounds that show differential cytotoxicity against isogenic chicken DT40 cell lines with known DNA damage response pathways - Rev3 mutant cell line (AID 743014). Also: nearly all actives have a fitted effect of over 55% in size. Also: potency is read from the fitted curve at half-maximal effect.
Assay [11] can be described thus: qHTS assay to identify small molecule antagonists of the androgen receptor (AR) signaling pathway - cell viability counter screen (AID 743033; also: nearly all actives have a fitted effect of over 45% in size).
Assay [12] has as its target Androgen receptor (Homo sapiens) (UniProt P10275). The assay is described as follows: qHTS assay to identify small molecule antagonists of the androgen receptor (AR) signaling pathway (AID 743035; active = well fitted inhibition curve with a large enough effect in the signal ratio in the repeat runs, not every such curve was filed as active; the % refers to the signal ratio; also: potency is read from the fitted curve at half-maximal effect). An outline of the steps:
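Antagonism is scored as loss of R1881-driven beta-lactamase reporter expression in HEK293 cells carrying the reporter under a UAS element, after 16 h co-treatment at 37C and a 2 h room-temperature FRET substrate read.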

The target is the same in assay [13]. Kind of assay: qHTS assay to identify small molecule agonists of the androgen receptor (AR) signaling pathway (AID 743036; active = well fitted activation curve with a large enough effect in the signal ratio in the repeat runs, with a control signal flat, not every such curve was filed as active; the % refers to the signal ratio). The procedure, abridged: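 HEK293 cells stably carrying a UAS-driven beta-lactamase reporter (GeneBLAzer AR-UAS-bla-GripTite) were plated at 2,000 cells/well, rested 4 h at 37C, then exposed to compounds in DMSO for 16 h. LiveBLAzer B/G FRET substrate was added for 2 h at room temperature; fluorescence read.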

The target is the same in assay [14]. The assay is described as follows: qHTS assay to identify small molecule agonists of the androgen receptor (AR) signaling pathway using the MDA cell line (AID 743040; also: nearly all actives have a fitted effect of over 20% in size; also: potency is read from the fitted curve at half-maximal effect). The procedure, abridged: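 Human breast carcinoma MDA-kb2 reporter cells (MMTV-luc, AR/GR elements) were treated for 16 h at 37C in 0% CO2 following a 5 h settling period. Signal was quantified by ONE-Glo luminescence.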

Assay [15] can be described thus: qHTS assay to identify small molecule antagonists of the androgen receptor (AR) signaling pathway using the MDA cell line - cell viability counter screen (AID 743041; also: nearly all actives have a fitted effect of over 45% in size; also: potency is read from the fitted curve at half-maximal effect). An outline of the steps:
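Same-well cytotoxicity was assessed by CellTiter-Fluor in MDA-kb2 AR-luc cells after 16 h of compound treatment under R1881 agonism.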

For assay [16], the target named is Androgen receptor (Homo sapiens) (UniProt P10275). The assay is described as follows: qHTS assay to identify small molecule antagonists of the androgen receptor (AR) signaling pathway using the MDA cell line (AID 743042; also: nearly all actives have a fitted effect of over 55% in size). The procedure, abridged:
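MDA-kb2 breast carcinoma cells carrying MMTV-luciferase (AR/GR responsive) were co-treated with compounds and the agonist R1881 for 16 h at 37C. Inhibition read as ONE-Glo luminescence; CellTiter-Fluor fluorescence measured in parallel for cytotoxicity.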

A short description of assay [17]: qHTS assay for identifying genotoxic compounds that show differential cytotoxicity against isogenic chicken DT40 cell lines with known DNA damage response pathways - wild type cell line (AID 743012). Also: potency is read from the fitted curve at half-maximal effect; nearly all actives have a fitted effect of over 60% in size. An outline of the steps: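 Cells (DT40 wild type, 300/well) are treated with DMSO-dissolved compounds after a ~0.5 h pre-incubation and kept 40 h at 37 C/5% CO2. Viability is then measured by CellTiter-Glo luminescence following 30 min at room temperature.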

Assay [18] is described as follows: qHTS assay for identifying genotoxic compounds that show differential cytotoxicity against isogenic chicken DT40 cell lines with known DNA damage response pathways - Rad54/Ku70 mutant cell line (AID 743015). Also: nearly all actives have a fitted effect of over 60% in size. Also: potency is read from the fitted curve at half-maximal effect.
The target of assay [19] is Glucocorticoid receptor (Homo sapiens) (UniProt P04150). Kind of assay: qHTS assay to identify small molecule agonists of the glucocorticoid receptor (GR) signaling pathway (AID 720691; active = well fitted activation curve with a large enough effect in the signal ratio in the repeat runs, not every such curve was filed as active; the % refers to the signal ratio). The following applies: GR-bla HeLa, beta-lactamase reporter ratio, 18 h; activation: at 62.4 µM (top of the series). The procedure, abridged: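 Agonist mode in a HeLa line carrying a GRE-controlled beta-lactamase reporter. Compounds act for 18 h at 37 C before a 2 h room-temperature FRET substrate step and fluorescence reading.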
Glucocorticoid receptor (Homo sapiens), sequence (P04150 whole entry, looked up): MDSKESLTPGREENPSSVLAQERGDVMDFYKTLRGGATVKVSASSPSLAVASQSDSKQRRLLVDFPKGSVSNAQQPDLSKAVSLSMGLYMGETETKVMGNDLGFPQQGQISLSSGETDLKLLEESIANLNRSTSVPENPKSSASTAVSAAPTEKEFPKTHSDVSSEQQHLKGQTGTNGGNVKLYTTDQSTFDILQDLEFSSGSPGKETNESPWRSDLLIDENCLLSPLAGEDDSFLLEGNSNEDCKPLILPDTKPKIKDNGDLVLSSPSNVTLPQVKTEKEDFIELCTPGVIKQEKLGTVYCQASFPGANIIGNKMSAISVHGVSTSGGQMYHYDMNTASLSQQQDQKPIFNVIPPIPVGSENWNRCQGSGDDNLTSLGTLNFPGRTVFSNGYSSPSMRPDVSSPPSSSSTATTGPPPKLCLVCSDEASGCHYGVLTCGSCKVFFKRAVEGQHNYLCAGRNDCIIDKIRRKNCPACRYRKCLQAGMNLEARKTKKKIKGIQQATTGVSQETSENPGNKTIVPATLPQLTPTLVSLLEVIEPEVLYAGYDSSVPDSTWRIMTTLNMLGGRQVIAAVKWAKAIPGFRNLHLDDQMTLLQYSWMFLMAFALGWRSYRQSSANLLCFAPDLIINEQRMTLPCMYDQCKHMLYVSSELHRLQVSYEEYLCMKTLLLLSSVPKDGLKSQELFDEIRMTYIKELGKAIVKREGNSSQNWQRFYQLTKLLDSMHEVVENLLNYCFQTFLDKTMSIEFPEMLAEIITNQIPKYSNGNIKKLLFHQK

Assay [20] shares this target. Kind of assay: qHTS assay to identify small molecule antagonists of the glucocorticoid receptor (GR) signaling pathway (AID 720692; active = well fitted inhibition curve with a large enough effect in the signal ratio in the repeat runs, not every such curve was filed as active; the % refers to the signal ratio). An outline of the steps:
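Cells plated, rested 4 h at 37 C/5% CO2; compounds in DMSO pin-transferred; dexamethasone added to 5 nM final; 18 h at 37 C; B/G FRET substrate added, 2 h room temperature; fluorescence measured.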

Results filed as inconclusive are left out. Active and inactive are the calls of the source. Unless noted, calls follow the shape of the dose curve; as a rule, active = well fitted curve in the direction sought with a large enough effect in the repeat runs; inconclusive = weak or mixed curves; inactive = no such curve, though single readings can be large; an effect the other way counts as inactive or inconclusive.
Tags tell the direction and shape of the fitted curve or compound fluorescence and quenching.

Androgen receptor (Homo sapiens), sequence (P10275 whole entry, looked up): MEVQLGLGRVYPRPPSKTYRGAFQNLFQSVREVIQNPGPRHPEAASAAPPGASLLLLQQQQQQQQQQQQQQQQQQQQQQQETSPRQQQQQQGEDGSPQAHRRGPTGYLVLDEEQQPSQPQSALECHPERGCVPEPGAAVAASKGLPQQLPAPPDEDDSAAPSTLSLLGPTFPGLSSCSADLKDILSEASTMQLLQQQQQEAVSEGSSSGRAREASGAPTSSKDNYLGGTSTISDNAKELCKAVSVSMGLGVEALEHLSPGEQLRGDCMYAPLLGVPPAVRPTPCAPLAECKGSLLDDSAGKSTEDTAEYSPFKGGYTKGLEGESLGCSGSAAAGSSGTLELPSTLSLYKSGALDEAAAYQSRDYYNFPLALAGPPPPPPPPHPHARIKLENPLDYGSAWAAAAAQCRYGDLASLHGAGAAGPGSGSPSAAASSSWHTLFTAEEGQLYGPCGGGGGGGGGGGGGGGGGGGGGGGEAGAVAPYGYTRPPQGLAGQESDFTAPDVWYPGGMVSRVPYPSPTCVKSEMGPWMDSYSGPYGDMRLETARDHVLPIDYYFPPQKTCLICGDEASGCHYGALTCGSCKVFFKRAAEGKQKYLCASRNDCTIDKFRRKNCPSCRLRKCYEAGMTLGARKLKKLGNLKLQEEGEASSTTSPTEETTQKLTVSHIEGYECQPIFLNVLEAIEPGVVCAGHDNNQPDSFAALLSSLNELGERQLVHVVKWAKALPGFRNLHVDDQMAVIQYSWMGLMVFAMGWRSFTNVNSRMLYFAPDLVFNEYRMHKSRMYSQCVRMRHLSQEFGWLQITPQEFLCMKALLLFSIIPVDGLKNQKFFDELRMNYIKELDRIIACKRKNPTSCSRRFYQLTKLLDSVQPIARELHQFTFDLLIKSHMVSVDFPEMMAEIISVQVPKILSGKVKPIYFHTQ

For `O=C(O)c1c(Cl)c(Cl)c(Cl)c(Cl)c1-c1c2cc(I)c(=O)c(I)c-2oc2c(I)c(O)c(I)cc12`, the Potency result in assay [1], in assay [2], in assay [3], in assay [7], in assay [9] and in assay [10] was “inactive” in each case. Moreover, the Potency result in assay [11], in assay [12], in assay [13] and in assay [16] was “inactive” each time. In addition, the Potency was 11.2 µM [fluorescent] (active) in assay [4], 11.2 µM [fluorescent] (active) in [5], 13.3 µM (active) in [14] and 24.8 µM (active) in assay [15]. Moreover, the molecule was called inactive in assay [6] and in [8].

As for `CCCCCCCCCCCCCCCCOCCOCCOCCOCCOCCOCCOCCOCCOCCOCCOCCOCCOCCOCCOCCOCCOCCOCCOCCOCCO`, the Potency entry in [1], in assay [2], in assay [3], in [4], in assay [5] and in assay [7] was “inactive” each time. Also, the molecule was classed as inactive in assay [6] and in assay [8]. For the same molecule, the Potency was 13.4 µM (active) in [9], 2.37 µM (active) in assay [17], 29.8 µM (active) in [18] and 29.8 µM (active) in assay [15].

As for `NCCC[C@H](N)C(=O)O`, the Potency result in [1], in assay [2], in assay [3], in assay [4], in assay [5] and in [7] was “inactive” each time. Further, the Potency entry in assay [9], in assay [11] and in [15] was “inactive” each time. The call in assay [6] and in assay [8] was inactive.

As to `O=C1CSC2(CCN(CCCN3c4ccccc4Sc4ccc(Cl)cc43)CC2)N1`, the Potency result in [1], in assay [2], in assay [3], in assay [4], in [5] and in assay [7] was “inactive” in each case. Further, the Potency entry in assay [14] and in [15] was “inactive” throughout. For the same molecule, the call in [6] and in [8] was inactive. Besides, the Potency in [17] was 5.96 µM (active); in assay [10] it was 7.5 µM (active); in assay [18], 8.41 µM (active); in [12], 21.3 µM (active).

For `O=C(CCCN1CCC(n2c(=S)[nH]c3ccccc32)CC1)c1ccc(F)cc1`, the Potency result in assay [1], in assay [2], in assay [3], in [4], in [5] and in [7] was “inactive” in each case. Moreover, the molecule was classed as inactive in assay [6] and in assay [8]. Further, the Potency in [17] is 11.9 µM (active); in [10] it was 18.8 µM (active); in assay [18] it was 16.8 µM (active).

Turning to `CCOc1ccc(N=Nc2ccc(N)cc2N)cc1`, the Potency entry in [1], in [2], in [3], in [4], in [5] and in assay [7] was “inactive” throughout. For the same molecule, the Potency entry in assay [11] and in assay [16] was “inactive” throughout. For the same molecule, the molecule was classed as inactive in assay [6] and in [8]. The Potency in assay [17] is 23.7 µM (active); in assay [18], 21.1 µM (active); in assay [14] it was 0.473 µM (active); in assay [15] it was 15 µM (active).

Take `NCCCNCCCCNC(=O)C(O)NC(=O)CCCCCCN=C(N)N` (stereo not given): the Potency result in assay [1], in assay [2], in [3], in assay [4], in assay [5] and in assay [7] was “inactive” each time. Also, the Potency entry in assay [19], in assay [20], in assay [9], in assay [11] and in [15] was “inactive” in each case. Moreover, the molecule was classed as inactive in [6]. Also, the Potency is 1.06 µM (active) in assay [17], 1.68 µM (active) in [10] and 0.841 µM (active) in [18].

Regarding `NC(N)=NCC1COc2ccccc2O1` (stereo not given), the Potency result in assay [1], in assay [2], in assay [3], in assay [4], in assay [5] and in assay [7] was “inactive” each time. In addition, the Potency result in assay [9], in assay [10], in assay [18] and in assay [11] was “inactive” throughout. In addition, the call in assay [6] and in assay [8] was inactive.
